Source: PubChem (SRMLSC)
Autofluor 339 = intrinsic fluorescence of library compounds, ex339/em460 – biochemical, MLSMR library, data from DPM-DC assay, artefact control, profiling panel | fluorescence fold increase at 10 µM | AID 709 | compound autofluorescence, ex339/em460 nm, NADH buffer; hits give high values; 1 = no-compound wells, NADH background | hit rate 5.5% among 65,000;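 active = at 10 µM, mean starting fluorescence two-fold or more over control wells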;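 also: signal is the first read of a kinetic run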
Spn PMK inh = S. pneumoniae PMK inhibition | purified PMK, PK/LDH-coupled NADH absorbance 340 nm | inhibition, % at 10 µM | hit rate 0.49% among 65,000;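 active = top-ranked compounds by inhibition in the single 10 µM screen, taking a fixed number of the strongest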;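 also: 0% = full reaction with DMSO carrier and 100% = background rate without enzyme reaction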
Spn MK inh = S. pneumoniae mevalonate kinase inhibition | inhibition, % at 10 µM | AID 555 | purified MK, PK/LDH-coupled NADH absorbance 340 nm | hit rate 0.48% among 65,000;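 active = ranked among the strongest by inhibition in the single 10 µM screen, a fixed top-ranked set picked for dose follow-up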
NADH coupling = blocks coupling enzymes of NAD/NADH assays; AID 774; hit rate 0.02% among 65,000; IC50, µM (highest dose often 10 µM), inactives show at the top dose inhibition; coupled PK/LDH NADH assays, four targets;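 active = single-dose screening hits from any of four coupled enzyme assays that gave an IC50 when retested across doses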;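 also: the DPM-DC format reads NADH fluorescence rather than 340 nm absorbance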
A340 absorber = absorbance at 340 nm; AID 708; compound absorbance at 340 nm, fold over control; fold change at 10 µM; 65,000 tested, under 10 active;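 active = at 10 µM dose, initial 340 nm absorbance at least 2 fold that of control wells; inactive = change under 2 fold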;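 also: initial absorbance extrapolated from kinetic A340 decline of NADH oxidation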
DPM-DC inhibit = inhibitors of Streptococcus pneumoniae diphosphomevalonate decarboxylase | purified DPM-DC, PK/LDH coupled NADH fluorescence | calls only at 10 µM | hit rate 0.49% among 65,000 | AID 556;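 active = the 320 compounds with the highest percent inhibition in the single-dose primary screen, excluding strongly autofluorescent ones, cut at about 32% in these data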;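 also: kinetic rate of NADH fluorescence loss reporting ADP formed by the decarboxylase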
An asterisk follows results filed as active. This is a sample that favours compounds with a hit; in the whole collection about 6.8% have one here.

Nc1nnc(CSCc2ccc(F)cc2)s1 was read as Autofluor 339 1.06, Spn PMK inh 0.0, Spn MK inh 4.0, NADH coupling 1.0%, A340 absorber 1.03 and DPM-DC inhibit inactive.
`O=c1[nH]cnc2c1oc1ccccc12` gave Autofluor 339 1.06, Spn PMK inh 15.0, Spn MK inh 5.0, NADH coupling 7.0%, A340 absorber 1.01 and DPM-DC inhibit inactive.
`CCC(=O)n1nc(NCc2ccccc2OC)nc1NCc1ccccc1OC` gave Autofluor 339 1.1, Spn PMK inh 9.0, Spn MK inh 3.0, NADH coupling 4.0%, A340 absorber 1.04 and DPM-DC inhibit inactive.
For CCCCCNC(=O)c1ccc2c(=O)n(CC3CCCO3)c(=O)[nH]c2c1 (stereo not given) the results were Autofluor 339 2.03*, Spn PMK inh 2.0, Spn MK inh 0.0, NADH coupling 1.0%, A340 absorber 1.05 and DPM-DC inhibit inactive.
`COC(=O)N1CCN(S(=O)(=O)c2ccc(F)cc2)CC1` gave Autofluor 339 1.05, Spn PMK inh 10.0, Spn MK inh 3.0, NADH coupling 4.0%, A340 absorber 1.02 and DPM-DC inhibit inactive.
For CCCc1c(O)nc(SCCN(CC)CC)n(C(=O)c2ccccc2)c1=O the results were Autofluor 339 1.03, Spn PMK inh 15.0, Spn MK inh 11.0, NADH coupling 9.0%, A340 absorber 1 and DPM-DC inhibit inactive.
`CCCC(=O)Nc1ccc(-c2nc3cc(C)ccc3o2)cc1` gave Autofluor 339 2.34*, Spn PMK inh 0.0, Spn MK inh 2.0, NADH coupling 1.0% and A340 absorber 1.11.
COc1ccc(N2Cc3cccc(C(=O)N4CCN(C(=O)c5ccco5)CC4)c3C2=O)cc1 was read as Autofluor 339 1.15, Spn PMK inh 5.0, Spn MK inh 11.0, NADH coupling 5.0%, A340 absorber 1 and DPM-DC inhibit inactive.
O=C(Nc1ccc2nsnc2c1)c1ccc2c(c1)OCO2 was read as Autofluor 339 1.29, Spn PMK inh 6.0, Spn MK inh 7.0, NADH coupling 7.0%, A340 absorber 1.15 and DPM-DC inhibit inactive.
`Cc1ccccc1-n1c(=O)cc(NCc2ccc3c(c2)OCO3)[nH]c1=O` gave Autofluor 339 1.09, Spn PMK inh 6.0, Spn MK inh 3.0, NADH coupling 3.0%, A340 absorber 0.99 and DPM-DC inhibit inactive.
`O=S(=O)(Nc1ccc(C(F)(F)F)cc1)c1cnc[nH]1` gave Autofluor 339 0.63, Spn PMK inh 8.0, Spn MK inh 12.0, NADH coupling 20.0%, A340 absorber 0.99 and DPM-DC inhibit active.
`Cn1c(CNC(=O)Nc2ccccc2Cl)nnc1SCc1ccccc1` gave Autofluor 339 1.06, Spn PMK inh 21.0, Spn MK inh 0.0, NADH coupling 8.0%, A340 absorber 0.95 and DPM-DC inhibit inactive.
Screening CCOc1cccc2cc(-c3nnc(NCc4ccco4)s3)c(=O)oc12 returned Autofluor 339 2.19*, Spn PMK inh 2.0, Spn MK inh 0.0, NADH coupling 1.0%, A340 absorber 1.04 and DPM-DC inhibit inactive.
For COc1nc(-c2ccccc2)ccc1-c1noc(-c2ccccc2)n1 the results were Autofluor 339 1.82, Spn PMK inh 6.0, Spn MK inh 1.0, NADH coupling 2.0%, A340 absorber 1.09 and DPM-DC inhibit inactive.
CC(=O)N1CCN(c2nc(CC(C)C)c3c(c2C#N)CCC3)CC1 was read as Autofluor 339 2.3*, Spn PMK inh 5.0, Spn MK inh 6.0, NADH coupling 6.0% and A340 absorber 1.03.
`COc1ccc(N(CC(=O)Nc2cc(OC)ccc2OC)S(C)(=O)=O)cc1` gave Autofluor 339 1.15, Spn PMK inh 0.0, Spn MK inh 51.0*, NADH coupling 17.0%, A340 absorber 1.03 and DPM-DC inhibit inactive.
For O=C(OCc1nnc(-c2ccccc2)o1)c1ccc2c(c1)OCCO2 the results were Autofluor 339 1.05, Spn PMK inh 16.0, Spn MK inh 0.0, NADH coupling 5.0%, A340 absorber 0.99 and DPM-DC inhibit inactive.
For COc1ccc(-c2cc(C(F)F)n3ncc(C(=O)N4CCN(C(=O)c5ccco5)CC4)c3n2)cc1 the results were Autofluor 339 2.06*, Spn PMK inh 17.0, Spn MK inh 11.0, NADH coupling 14.0% and A340 absorber 1.1.
CN(C)c1ccc(-c2nnn(CC(=O)N3c4ccccc4CCc4ccccc43)n2)cc1 was read as Autofluor 339 2.61*, Spn PMK inh 0.0, Spn MK inh 0.0, NADH coupling 0.0%, A340 absorber 1.07 and DPM-DC inhibit inactive.
For CCOC(=O)N1CCN(C(=O)c2cn(CCOC)c(=O)c3c2c2ccccc2n3C)CC1 the results were Autofluor 339 4.33*, Spn PMK inh 9.0, Spn MK inh 7.0, NADH coupling 8.0% and A340 absorber 1.06.
For Cc1nc2ccc(NC(=O)N3CCSCC3)cc2nc1C the results were Autofluor 339 1.93, Spn PMK inh 0.0, Spn MK inh 5.0, NADH coupling 3.0% and A340 absorber 1.08.
Screening CCN1CCCC1CN(Cc1cc2cc(OC)ccc2[nH]c1=O)C(=O)NCc1ccccc1 (stereo not given) returned Autofluor 339 4.31*, Spn PMK inh 13.0, Spn MK inh 3.0, NADH coupling 8.0% and A340 absorber 1.07.
`CCCCn1nc(NC(=O)c2cccs2)c2cc3cc(OC)ccc3nc21` gave Autofluor 339 3.64*, Spn PMK inh 10.0, Spn MK inh 4.0, NADH coupling 7.0% and A340 absorber 1.01.
Screening O=C1CC(N2CCN(c3ccc(S(=O)(=O)N4CCCC4)cc3)CC2)C(=O)N1c1ccc(F)cc1 (stereo not given) returned Autofluor 339 1.11, Spn PMK inh 7.0, Spn MK inh 2.0, NADH coupling 3.0%, A340 absorber 1.02 and DPM-DC inhibit inactive.
`CC1CCN(CCCNC(=O)c2n[nH]c(=O)c3ccccc23)CC1` gave Autofluor 339 1.07, Spn PMK inh 0.0, Spn MK inh 2.0, NADH coupling 1.0%, A340 absorber 1.06 and DPM-DC inhibit inactive.
COc1ccc(N(CC(=O)N2CCc3ccccc3C2)S(=O)(=O)c2c(C)nn(C)c2C)cc1 was read as Autofluor 339 1.08, Spn PMK inh 5.0, Spn MK inh 4.0, NADH coupling 3.0%, A340 absorber 1.03 and DPM-DC inhibit inactive.
Screening Cc1ccc(C)c2[nH]c(=O)c(CN(CC3CCCO3)C(=O)NC3CCCCC3)cc12 (stereo not given) returned Autofluor 339 1.57, Spn PMK inh 7.0, Spn MK inh 5.0, NADH coupling 4.0%, A340 absorber 1.04 and DPM-DC inhibit inactive.
`Cc1ccc(N(C(=O)Cn2nnc3ccccc32)C(C(=O)NC2CCCCC2)c2cn(C)nc2C)cc1` (stereo not given) gave Autofluor 339 1.12, Spn PMK inh 11.0, Spn MK inh 6.0, NADH coupling 6.0%, A340 absorber 0.99 and DPM-DC inhibit inactive.
`Cc1ccc(N2CCN(c3cc(C)nc4c5c(C)cc(C)nc5nn34)CC2)cc1` gave Autofluor 339 1.13, Spn PMK inh 8.0, Spn MK inh 6.0, NADH coupling 10.0%, A340 absorber 0.97 and DPM-DC inhibit inactive.
